Consider ten molecules from PubChem BioAssay.

Each structure is given as a SMILES string. Records with an inconclusive call do not appear. The source made the active and inactive calls. Unless noted, the limit is not given here; nearly all actives have AC50 up to about 26 µM.

Usually AC50 stands for the concentration giving half of the maximal activity seen. In general, inhibition refers to the relative decrease from the control value, in per cent.

Test [1] can be described thus: viability loss in pontine glioma line – cell-based, SU-DIPG-IV, MIPE4.0, CellTiter-Glo, qHTS, dose response (AID 1347063; cut-off not given, nearly all actives have AC50 up to about 30 µM;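 also: compound exposure lasted 48 hours before the viability readout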). To be noted: CellTiter-Glo ATP luminescence. A general note: ATP-based viability assays read luminescence as a measure of living cells.
Test [2] can be described thus: growth inhibition of DIPG cells – cell-based, MIPE4.0 library, CellTiter-Glo luminescence, qHTS (AID 1347066; cut-off not given, nearly all actives have AC50 up to about 30 µM;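 also: cells exposed to compound for 48 hours before readout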). To be noted: SU-DIPG-VI viability, CellTiter-Glo ATP luminescence.
A short description of test [3]: growth inhibition, single agent or in combination, cell-based, chromothripsis tumors, cisplatin or BGB combos (AID 1671449; in the data active = inhibition above about 80%;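 also: cells exposed for 96 hours; 0% = vehicle DMSO and 100% = killing by high DMSO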). The conditions noted are these: LFS_MB_P medulloblastoma cells.
A short description of test [4]: growth inhibition, single agent and combos, cell-based, chromothripsis tumors, cisplatin or BGB combos (AID 1671450; in the data active = inhibition above about 80%;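 also: cells exposed to compound for four days; 0% = vehicle DMSO and 100% = cell killing by high DMSO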). The conditions noted are these: HDN33 neuroblastoma cells, stronger effect = higher value.
Test [5] in a line: growth inhibition, single agents and combos, ICB984, cell-based, cisplatin or BGB combos, synergistic combos for chromothripsis tumors (AID 1671451; call rule not given here;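 also: cells exposed for 96 hours before readout; 0% = vehicle DMSO and 100% = killing by high DMSO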). To be noted: ICB984 medulloblastoma cells, drug combinations, stronger effect = higher value.
Test [6] in a line: growth inhibition, single agents and combos, HTB85, cell-based, BGB or cisplatin IC20 combos, synergistic combos for chromothripsis tumors (AID 1671453; in the data active = inhibition above about 80%;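 also: cells exposed for 96 hours before readout; 0% = vehicle DMSO and 100% = high DMSO killing control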). The conditions noted are these: HTB85 osteosarcoma cells, drug combinations, stronger effect = higher value.
Test [7] can be described thus: growth inhibition, MDA-MB-436, cell-based, BGB or cisplatin combos, synergistic combos for chromothripsis tumors (AID 1671458; call rule not given here;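 also: cells exposed for 96 hours; 0% = vehicle DMSO and 100% = killing by high DMSO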). The conditions noted are these: MDA-MB-436 breast carcinoma growth inhibition, drug combinations, stronger effect = higher value.
The nature of test [8]: BT084 cell growth, single and combined drugs, ICGC_MB145, cisplatin and BGB IC40 combos (AID 1671461; in the data active = inhibition above about 80%;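 also: cells exposed to drugs for 96 hours; 0% = vehicle DMSO and 100% = high DMSO full killing control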). To be noted: BT084 medulloblastoma cells, drug combinations, stronger effect = higher value.
Test [9] is described as follows: RCMB18 cell growth, single agent and combined, cisplatin and BGB IC40 combos (AID 1671462; in the data active = inhibition above about 80%;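 also: cells exposed to compound for four days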). The conditions noted are these: RCMB18 medulloblastoma cells, stronger effect = higher value.
A short description of test [10]: CRL1545 cell growth, single agent and combined, cisplatin and BGB IC20 combos (AID 1671464; in the data active = inhibition above about 80%;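 also: cells exposed to compound for 96 hours before readout; 0% = vehicle DMSO and 100% = high DMSO killing control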). The conditions noted are these: CRL1545 osteosarcoma cells, stronger effect = higher value.
A short description of test [11]: viability loss in pontine glioma line – cell-based, SU-DIPG-XVII, MIPE5.0, CellTiter-Glo, qHTS, dose response (AID 1347060). The conditions noted are these: CellTiter-Glo ATP luminescence.
A short description of test [12]: viability loss in pontine glioma line – cell-based, SU-DIPG-XIII, MIPE5.0, CellTiter-Glo, qHTS, dose response (AID 1347064; cut-off not given, nearly all actives have AC50 up to about 23 µM). To be noted: CellTiter-Glo ATP luminescence.
Test [13] can be described thus: viability loss in pontine glioma line – cell-based, SU-DIPG-XXV, MIPE5.0, CellTiter-Glo, qHTS, dose response (AID 1347065).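 Also: cells exposed to compound for 48 hours before ATP readout.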 The conditions noted are these: CellTiter-Glo ATP luminescence.
Test [14] can be described thus: growth inhibition of DIPG cells – cell-based, MIPE5.0 library, qHTS (AID 1347068; cut-off not given, nearly all actives have IC50 up to about 30 µM). To be noted: SU-DIPG-XXV viability. On the technique in general: In qHTS, concentration-response curves come from the screen itself.
Test [15] can be described thus: viability loss in pontine glioma line – cell-based, SU-DIPG-XIII, MIPE4.0, CellTiter-Glo, qHTS, dose response (AID 1347061; cut-off not given, nearly all actives have AC50 up to about 37 µM;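 also: cells exposed to compound for 48 hours before readout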). The conditions noted are these: CellTiter-Glo ATP luminescence.
Test [16] is described as follows: viability loss in pontine glioma line – cell-based, JHH-DIPG-1, MIPE4.0, CellTiter-Glo, qHTS, dose response (AID 1347062; cut-off not given, nearly all actives have AC50 up to about 27 µM). The conditions noted are these: JHH-DIPG-1 viability, CellTiter-Glo ATP luminescence.
A short description of test [17]: JHH-DIPG-1 glioma cell viability, MIPE5.0 library, CellTiter-Glo luminescence, qHTS (AID 1347067).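 Also: cells exposed to compound for 48 hours before readout.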 The conditions noted are these: JHH-DIPG-1 glioma viability, CellTiter-Glo ATP luminescence.
For test [18], the system named is Hepatitis C virus NS3 helicase. In words: blockers of NS3h binding to ssDNA – biochemical, fluorescence polarization, LOPAC1280 library, primary screen (AID 687035; in the data active = inhibition above about 37%). The conditions noted are these: Purified HCV NS3 helicase, Cy5-dT15 ssDNA binding fluorescence polarization; stronger effect = higher value; concentration not given here. (Polarisation of emitted light reports the rotation of a fluorescent probe.)

Test [19] can be described thus: compounds altering Cy5-DNA-NS3h complex signal – biochemical, LOPAC1280, artefact control for HCV NS3 helicase inhibitor project (AID 687037; call rule not given here). To be noted: Cy5-DNA-NS3h complex fluorescence interference counterscreen.
[20] abbreviates: measured here: with BGB IC20 combination, at 0.5 µM.
Setting [21] is: measured here: with cisplatin IC20 combination, at 0.5 µM.

On to `O=c1c(O)c(-c2ccc(O)c(O)c2)oc2cc(O)ccc12`, for which the half-maximal activity concentration (AC50) in test [1] was 18.7 µM (active); in test [2] it was 29.6 µM (active). Besides, the inhibition in test [3] (at 0.5 µM, stronger effect = higher value) is -6.56% (inactive); in test [3] (measured here: combination with BGB IC20, at 0.005 µM), -16.9%; in test [3] (measured here: combination with BGB IC40, at 0.005 µM) it was 5.59%; in [3] (measured here: combination with BGB IC40, at 0.05 µM), 5.54%; in test [3] (measured here: combination with cisplatin, at 0.5 µM, stronger effect = higher value) it was -17.1%; in [3] (measured here: combination with cisplatin, at 5 µM, stronger effect = higher value), 11%. Also, the inhibition in test [4] (BGB combo, at 5 µM) is -4.9%; in [4] (at 0.5 µM), 4.36% (inactive); in test [4] (cisplatin combo, at 5 µM) it was 3.02%; in test [4] (setting [20]), -4.05%; in test [4] (setting [21]), 5.86%; in test [4] (single agent, at 5 µM), -1.94%. The inhibition in test [5] (BGB IC20 combo, at 0.005 µM) was -15.9%; in test [5] (BGB IC40 combo, at 0.005 µM), -16.9%; in test [5] (BGB IC40 combo, at 0.05 µM) it was -3.67%; in [5] (at 0.5 µM) it was -24.7% (inactive); in test [5] (cisplatin combo, at 0.05 µM) it was -3.67%; in test [5] (cisplatin combo, at 0.5 µM) it was -43.4%. For the same molecule, the inhibition in test [5] (cisplatin combo, at 5 µM) was -7.32%; in test [5] (measured here: 5 uM single agent, at 5 µM), -7.82%; in [6] (at 0.5 µM) it was 3.31% (inactive); in test [6] (measured here: with BGB IC20, at 0.5 µM), -8.35%; in test [6] (measured here: with BGB IC20, at 5 µM), 3.71%; in test [6] (measured here: with cisplatin IC20, at 0.5 µM), 14.6%. Moreover, the inhibition in test [6] (measured here: with cisplatin IC20, at 5 µM) is 6.28%; in test [6] (single agent, at 5 µM), 8.35%; in test [7] (at 0.5 µM) it was -7.38% (inactive); in test [7] (measured here: BGB combination, at 0.5 µM), 5.2%; in test [7] (measured here: BGB combination, at 5 µM) it was -2.65%; in test [7] (measured here: cisplatin combination, at 0.5 µM), -24.9%. Further, the inhibition in test [7] (measured here: cisplatin combination, at 5 µM) is 5.5%; in test [8] (at 0.5 µM), -4.39% (inactive); in test [8] (cisplatin combination, at 0.5 µM) it was -0.071%; in [8] (cisplatin combination, at 5 µM), -26.8%; in test [8] (measured here: BGB IC40 combination 0.05 uM, at 0.05 µM), 5.57%; in test [8] (single agent, at 5 µM) it was -4.55%. For the same molecule, the inhibition in test [9] (at 0.5 µM) was -4.12% (inactive); in [9] (cisplatin combo, at 5 µM), 18.3%; in test [9] (measured here: BGB IC40 combination, at 0.05 µM), 21.3%; in test [9] (measured here: combination with cisplatin, at 0.5 µM), -7.15%; in [9] (single agent, at 5 µM), -9.89%; in test [10] (at 0.5 µM), -3.43% (inactive). Also, the inhibition is -7.45% in test [10] (setting [20]); -1.43% in test [10] (setting [21]); 31.3% in test [10] (single agent, at 0.05 µM); 6.36% in test [10] (single agent, at 5 µM).
For `c1ccc2c(Cc3c[nH]c4ccccc34)c[nH]c2c1`, the result in test [11], in test [12], in test [13], in [2] and in test [14] was inactive.
As to `COc1cc(/C=C/C(=O)O)ccc1O`, the call in [15], in test [16], in test [1] and in [2] was inactive.
Consider `O=c1cc(-c2ccccc2)oc2cc(O)cc(O)c12`, for which the molecule was classed as inactive in test [15], in test [16], in [1], in test [2] and in test [17]. The AC50 in test [13] was 20.9 µM (active).
For the molecule `CC[C@H]1OC(=O)[C@H](C)[C@@H](O[C@H]2C[C@@](C)(OC)[C@@H](O)[C@H](C)O2)[C@H](C)[C@@H](O[C@@H]2O[C@H](C)C[C@H](N(C)C)[C@H]2O)[C@](C)(O)C[C@@H](C)/C(=N\OCOCCOC)[C@H](C)[C@@H](O)[C@]1(C)O`, the molecule was called inactive in [15], in [16], in test [1] and in test [2].
Consider `COc1cc2c(cc1OC)[C@@H]1C(=O)c3ccc4c(c3O[C@@H]1CO2)C=CC(C)(C)O4`, for which the concentration at half-maximal activity (AC50) in [15] was 23.5 µM (active); in test [17] it was 18.6 µM (active). Also, in [14], the outcome was inactive.
With `O=C(CCc1ccc(O)cc1)c1c(O)cc(O)cc1O`, the inhibition in test [18] was -4% (inactive). In [19], the fluorescence ratio (interference) is 1 (inactive). Also, the molecule was called inactive in test [11], in [16], in test [12], in [13], in [17] and in [14].
Regarding `COc1ccc(-c2cc(=O)c3c(O)cc(O)cc3o2)cc1O`, the results for the AC50 in test [15] and in test [2] were 11.8 µM (active) and 10.5 µM (active), respectively.
With `O=C1C[C@@H](c2ccc(O)cc2)Oc2cc(O)cc(O)c21`, the molecule was classed as inactive in test [11], in test [15], in test [16], in test [1], in [13] and in test [2]. Moreover, the call in test [17] and in [14] was inactive.
Take `Cc1cc(O)c2c(c1)C(=O)c1cccc(O)c1C2=O`: the molecule was classed as inactive in test [11], in test [15], in test [1], in test [12], in [13] and in test [17]. The outcome in [14] was inactive.
